Assay outcomes (PubChem BioAssay)
POLK inh – blocks human DNA polymerase kappa activity. AID 588579. 0.53% of 400,000 active. Q9UBT6. purified Pol kappa, fluorescent DNA synthesis assay, 10 min. Potency, µM (doses to about 107 µM), actives largely listed as inhibitors
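Fluorescent qHTS in 1536-well format: enzyme (10 nM) and compound sat 15 min at room temperature before 50 nM substrate (final) was added. Signal taken at 0 and 10 min; no-enzyme buffer wells were negative controls.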
Pol iota inh – DNA polymerase iota (human) inhibition; Q9UNA4; Pol iota fluorescent replication assay, 10 min; Potency, µM (highest dose often 115 µM), actives largely listed as inhibitors; 1% of 390,000 active; AID 588590
Target sequence (Q9UNA4 whole entry, looked up): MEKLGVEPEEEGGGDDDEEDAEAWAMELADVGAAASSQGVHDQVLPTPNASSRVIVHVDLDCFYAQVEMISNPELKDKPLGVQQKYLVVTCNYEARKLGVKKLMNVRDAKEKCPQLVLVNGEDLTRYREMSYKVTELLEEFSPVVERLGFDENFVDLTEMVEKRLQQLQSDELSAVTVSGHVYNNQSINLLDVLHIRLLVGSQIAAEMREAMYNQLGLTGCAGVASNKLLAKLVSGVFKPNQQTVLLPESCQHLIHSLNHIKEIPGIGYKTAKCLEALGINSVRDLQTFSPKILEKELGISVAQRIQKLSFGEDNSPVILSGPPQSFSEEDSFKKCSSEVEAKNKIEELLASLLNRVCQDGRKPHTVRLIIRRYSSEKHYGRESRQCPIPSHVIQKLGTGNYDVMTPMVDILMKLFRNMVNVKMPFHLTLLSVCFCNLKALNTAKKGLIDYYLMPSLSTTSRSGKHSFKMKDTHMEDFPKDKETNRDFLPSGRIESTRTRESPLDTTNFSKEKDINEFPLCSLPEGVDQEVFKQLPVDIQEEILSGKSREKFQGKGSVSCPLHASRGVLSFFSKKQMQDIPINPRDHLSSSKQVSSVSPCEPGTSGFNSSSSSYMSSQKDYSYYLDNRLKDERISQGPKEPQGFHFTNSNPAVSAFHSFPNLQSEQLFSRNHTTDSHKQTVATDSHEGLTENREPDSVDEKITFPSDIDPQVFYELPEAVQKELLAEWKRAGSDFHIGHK
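Fluorescent replication assay read twice, at 0 min and 10 min after adding 50 nM (final) substrate. Enzyme (10 nM) and compounds were first incubated 15 min at room temperature; enzyme-free buffer wells were negative controls.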
Pol beta inh – blocks human DNA polymerase beta activity; P06746; AID 485314; Pol beta primer extension/strand displacement, fluorescence kinetic; 1.3% of 340,000 active; Potency, µM (highest dose often 114 µM), actives largely listed as inhibitors
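Kinetic readout of DNA synthesis with strand displacement by Pol beta. Compound and 10 nM enzyme sit 15 min at room temperature; 50 nM substrate starts the reaction, read immediately and at 10 min.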
12-LOX inh – blocks human arachidonate 12S-lipoxygenase. 1.1% of 580,000 active. AID 1671190. Potency, µM (series often up to 108 µM), hits mostly inhibitors. purified 12hLO, xylenol orange hydroperoxide absorbance
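Purified human 12hLO at 150 nM in 25 mM Hepes, 0.01% Triton X-100, pH 7.0, preincubated 15 min at room temperature with compound. Reaction started with 40 uM arachidonic acid, 30 min at room temperature. Hydroperoxide measured by Fe-xylenol orange, 573/405 nm absorbance ratio.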
PI5P4Ka inh – blocks human PI5P4K alpha kinase activity; max response, %; PI5P4Kalpha enzyme, ADP-Glo luminescence, 60 min; active compounds read low; P48426; 1.2% of 330,000 active; AID 652105; active = max response of -50% or lower; inconclusive = between -30% and -50%; inactive = -30% or higher; note: value at the top dose of about 77 µM
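Reactions run in 0.038 M HEPES pH 7.4, 0.28 mM EGTA, 0.1% CHAPS and 5% DMSO, with PI5P4Kalpha, substrate, compound and 5 microM ATP final, one hour at room temperature. Readout is ADP-Glo luminescence.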
POLH inh – blocks human DNA polymerase eta activity; recombinant Pol eta, fluorescent DNA replication assay; Potency, µM (top dose mostly 114 µM), most hits filed as inhibitors; 1.2% of 390,000 active; AID 588591; Q9Y253
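Pol eta (10 nM) was preincubated with compounds for 15 min at room temperature, after which fluorescent replication substrate (50 nM final) was added to start the reaction. Fluorescence was read kinetically at 0 and 10 min.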
Hits are given with their value; . = inactive; ? = inconclusive; / = no result shown; ! = a repeat was not active; [ ] = dose if it differs, or a comment. Most compounds without a hit are left out; they make up all but 2.9% or so of the library. Unless noted, calls come from the whole dose curve; as a rule, active = well fitted inhibition curve with a large enough effect; inconclusive = small, poorly fitted or top-dose-only effect, or another doubt; inactive = no such curve, though single readings can be large or run the other way.

SMILES	POLK inh	Pol iota inh	Pol beta inh	12-LOX inh	PI5P4Ka inh	POLH inh
CCN1C(=O)CC(C(=O)NC)SC1=Nc1cc(Cl)c(O)c(Cl)c1 (configuration not stated)	.	89µM	.	.	.	.
CCC(CC)C(=O)Nc1ccc2oc(-c3ccc(OC)cc3)nc2c1	/	/	/	.	/	/
O=C(O)c1ccc(-n2nnnc2SCc2ccccc2F)cc1	.	.	.	.	.	.
CCc1ccc(N=C2NC(=O)/C(=C/c3cc(OC)c(O)c(OC)c3)S2)cc1	.	.	?	?	-54	.
COc1cccc(CNC(=O)C2CCN(c3nc4c(C)cc(C)cc4s3)CC2)c1	/	/	/	.	/	/
Nc1c(C(=O)NC2CCCCC2)nnn1-c1ccccc1	/	/	/	.	/	/
O=C(O)c1cccc(N/N=C/c2cccc3ccccc23)c1	.	.	.	?	.	?
Cc1ccc(C)c(N2C(=N)S/C(=C\c3ccc(-c4ccccc4C(=O)O)o3)C2=O)c1	?	14µM	?	?	-52	22µM
N#CC1=C(N)NC(SCc2ccccc2)=C(C#N)C12CCCC2	.	.	.	?	-63	.
CSc1ccc(/C=C/C(=O)Nc2cc(F)ccc2F)cc1	/	/	/	.	/	/
O=c1[nH]c2cc(F)ccc2c2ccc(F)cc12	.	?	/	.	.	20µM
CC(=O)OCC1=C(C(=O)OC(C)(C)C)N2C(=O)[C@@H](NC(=O)Cc3ccccc3)[C@H]2SC1	?	32µM	/	.	-51	?
Cc1cc(Cl)ccc1OCCNC(=S)NC(=O)c1cccnc1	.	.	.	.	.	.
O=C(O)C(c1c[nH]c2ccc(CO)cc12)N1CCCN(c2ccc(C(F)(F)F)cn2)CC1 (configuration not stated)	/	/	/	.	/	/
COc1ccc2[nH]c3c(NCc4ccco4)ncnc3c2c1	.	79µM!	?	/	/	?
Cc1ccc(-c2ccnc(=S)[nH]2)cc1C	/	/	/	2.5µM	/	/
COc1cccc(Nc2ncccc2C(=O)NCc2ccccc2)c1	.	.	89µM	.	.	?
O=C(N/N=C/c1ccc([N+](=O)[O-])o1)c1ccc(NS(=O)(=O)c2cccs2)cc1	.	50.1µM	?	.	-61.8	31.6µM
O=C(CCNS(=O)(=O)c1ccc2[nH]c(=O)oc2c1)NCc1ccccc1	.	.	.	.	.	.
COc1ccc(Cn2c(Oc3ccc(C)c(C)c3)nc3c2c(=O)n(C)c(=O)n3C)cc1	/	/	/	.	/	/
Oc1c(Br)cc(Br)cc1/C=N/c1nc2c(s1)CCCC2	79.4µM	?	/	/	-54.4	?
NC(=S)N/N=C/c1ccc(-c2cc(Cl)cc(Cl)c2)o1	.	.	.	40µM	?	.
O=C(CSc1nc(-c2ccccc2)c(-c2ccccc2)o1)N1CCC1	/	/	/	.	/	/
Nc1ccc(NC(=O)c2ccc(C(=O)Nc3ccc(N)cc3)cc2)cc1	.	.	?	.	.	.
O=[N+]([O-])c1ccccc1SNc1ccccc1	/	/	/	.	.	.
SMILES	POLK inh	Pol iota inh	Pol beta inh	12-LOX inh	PI5P4Ka inh	POLH inh
O=C(NC1CCCCCC1)c1ccc2c(Cl)c3c(nc2c1)CCCC3	/	/	/	.	/	/
COc1ccc(/C=C2\SC(=S)N(CCC(=O)Nc3cccc(C(=O)O)c3)C2=O)cc1	.	.	?	.	.	?
NS(=O)(=O)c1cccc(NC(=S)NC(=O)C23CC4CC(CC(C4)C2)C3)c1	.	.	.	32µM	.	.
COc1cc2c[n+](C)c3c4ccccc4ccc3c2cc1OC	32µM	?	/	.	.	?
COc1ccccc1NC(=O)Cn1nnc(-c2ccccc2NS(=O)(=O)c2ccccc2)n1	.	89µM	.	.	.	.
Cc1cc(C)c(S(=O)(=O)N2CCN(CCN3C(=O)c4cccc5cccc(c45)C3=O)CC2)cc1[N+](=O)[O-]	/	/	.	/	/	/
CCc1ccc2oc(=O)cc(-c3oc4ccccc4c3NC(=O)C3CC3)c2c1	/	/	/	7.9µM	/	/
CCOc1ccc2c(c1)n([O-])c1c([n+]2=O)CCCC1	.	.	.	.	.	.
COCCN1C(=O)CO[C@H]2CN(S(C)(=O)=O)C[C@H]21	/	/	/	.	/	/
Cc1nnc(N/N=C/c2ccc([N+](=O)[O-])cc2)n1N	.	?	.	.	.	.
COCc1nncn1C1CCN(S(=O)(=O)c2cc(Cl)ccc2OC)CC1	/	/	/	.	/	/
C#CCNC(=O)C1=C[C@@H](c2ccccc2)C[C@@H](OCCCCO)O1	.	.	/	.	.	.
COc1cc(CCC(=O)OCC(=O)Nc2ncc(Cl)cc2Cl)cc(OC)c1OC	.	?	79.4µM	?	?	11.2µM
CC(C)CCn1c(SCC(=O)c2ccccc2)nc2c1c(=O)[nH]c(=O)n2C	.	.	.	.	.	.
N#Cc1c(NC(=O)c2ccn(C(F)F)n2)sc2c1CCCC2	/	/	/	.	/	/
CCCOc1ccc(C(=O)NCc2coc(-c3cccs3)n2)cc1	/	/	/	.	/	/
Cc1nc2c(C(=O)N3CCN(c4ccccn4)CC3)cnn2c(C)c1Cc1cccc(Cl)c1	.	89µM	.	.	/	.
Brc1ccccc1-c1nc(-c2ccccn2)no1	/	/	/	14µM	/	/
Cc1cccc(C)c1-n1nnnc1SC(C(=O)N1CCCC1)c1ccccc1 (configuration not stated)	/	/	/	.	/	/
CC(=O)[C@]1(O)Cc2c(O)c3c(c(O)c2[C@@H](O[C@H]2C[C@H](N)[C@@H](O)[C@H](C)O2)C1)C(=O)c1ccccc1C3=O	/	/	/	.	/	/
CCc1ccc2oc(=O)cc(-c3oc4ccccc4c3N)c2c1	/	/	/	.	/	/
O[C@@H]([C@H](O)[C@H](O)CBr)[C@H](O)CBr	.	.	/	?	-62.2	.
O=C1C(=Cc2ccco2)CCCC1=Cc1ccco1	50.1µM	20µM	/	25.1µM	.	22.4µM
O=C1NC(c2ccccc2Cl)=N/C1=C/c1ccco1	?	28.2µM	?	?	?	.
